Screening data from PubChem.
SKKanGAS inh – S. pyogenes SKKanGAS growth inhibitors in kanamycin, primary screen, streptokinase expression inhibitor project, SKKanGAS strain, BacTiter-Glo luminescence; 6 h; inhibition, % at 7.5 µM; 1.3% of 300,000 active;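 active = mean replicate score, as percent of positive control median, at least 50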;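 also: strain carries kanamycin resistance gene driven by streptokinase promoter and grows in 40 µg/ml kanamycin; loss of luminescence reflects streptokinase promoter inhibition or plain growth inhibition; 0% = median of DMSO wells and 100% = positive control at its reference dose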
aSyn UTR inh – MLPCN primary screen, SNCA 5' untranslated region; alpha-synuclein 5'UTR reporter, inhibitor activity; inhibition, % (tested at 7.5 µM); 0.82% of 300,000 active; in the data active = inhibition above about 60%;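 also: H4 neuroglioblastoma cells stably carrying SNCA 5'UTR luciferase fusion; 0% = DMSO wells and 100% = positive control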
IEC-6 cytotox – cytotoxicity in IEC-6 intestinal epithelial cells, primary screen, cytotoxicity control for KLF5 inhibitor project, cell-based, luminescence; IEC-6 cytotoxicity, luminescence viability; inhibition, % at 5 µM; 0.78% of 290,000 active; AID 1825, 2009; in the data active = inhibition above about 22%;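 also: 0% = plate median of test compound wells and 100% = cytotoxic reference compound wells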
CSC inhib – cancer stem cell viability inhibitors, primary screen, luminescence. 1.1% of 300,000 active. AID 2717, 2010. inhibition, % at 7.5 µM. cancer stem cell-like cells viability; in the data active = inhibition above about 75%; tested in HMLE shEcad cells
KLF5 inhibitor – KLF5 expression inhibitors, primary screen, DLD-1 cells, luminescence. 0.23% of 290,000 active. DLD-1 KLF5 promoter-luciferase reporter. inhibition, % at 5 µM;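 active = inhibition above a per-plate limit of that plate's mean compound inhibition plus 3 SD, cut at about 60% in these data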;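 also: 0% = DMSO wells and 100% = LY294002 at 200 µM; higher means less KLF5 promoter-driven luciferase light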
Starred values were filed as active, the others as inactive; . = not tested or not shown; ! = not active in a repeat. Rows were chosen to be rich in hits. Some 3% of all compounds tested hit in one or more screens of this group.

SMILES	SKKanGAS inh	aSyn UTR inh	IEC-6 cytotox	CSC inhib	KLF5 inhibitor
COc1cccc(-c2c(C(=O)N/N=C(\C)c3ccc(Cl)s3)nnn2-c2nonc2N)c1	17	1	-5	7	-31
COc1ccc(NS(=O)(=O)c2cccs2)cc1S(=O)(=O)N1CCCCC1	13	4	.	12	.
O=C(/C=C/c1cccs1)NC(=S)Nc1ccccc1	5	-35	-3	2	-97
CC1=C(/C=C/C(C)=C/C=C/C(C)=C/C(=O)Nc2ccc(O)cc2)C(C)(C)CCC1	.	.	.	104*	.
CCC(OC(C)=O)c1cc2c(cc1[N+](=O)[O-])OCCO2 (stereo not given)	3	9	-2	-5	-52
COc1ccc(CCC(=O)N2CCCSC2=Nc2ccc(C(C)=O)cc2)cc1	-1	-29	-5	-3	2
CC1(C)S[C@@H]2[C@H](NC(=O)Cc3ccccc3)C(=O)N2[C@H]1C(=O)O	100*!	10	2	6	-17
O=S(=O)(Nc1nc2c(s1)CCCC2)c1ccc2ccccc2c1	11	9	2	-4	-18
Oc1ccc(/C=N/Nc2ncc(Br)cn2)c(O)c1	-7	0	1	91*	-83
CC(C)(O)c1[nH]c2cc(F)ccc2c1C(C)(C)O	90*	-46	3	7	-9
Nc1ccc2nc(-c3cccc(-c4nc5ccc(N)cc5[nH]4)c3)[nH]c2c1	8	16	-8	32	30
CN(C)S(=O)(=O)c1ccc(-c2csc(N/N=C/c3ccc(O)cc3)n2)cc1	65*	24	2	130*	8
Cn1c(=O)[nH]c(=O)c2c1nc(N1CCC(Cc3ccccc3)CC1)n2Cc1ccccc1	53*	32	-4	14	-64
CO[C@@]1(NC(=O)C2SC(=C(C(N)=O)C(=O)O)S2)C(=O)N2C(C(=O)O)=C(CSc3nnnn3C)CS[C@@H]21 (stereo not given in full)	.	.	.	-6	.
Cc1ccc(NNC(=O)C(=O)N2CCCCC2)cc1	6	18	1	112*	9
S=c1[nH]nc(-c2cc3c(s2)-c2ccccc2CC3)o1	73*	-123	2	1	-8
Cc1cccc(NC(=O)CCC(=O)N/N=C/c2ccc(O)cc2O)c1	10	6	-1	79*	-4
O=C(O)c1ccc(NC2=C(Cl)C(=O)c3ccccc3C2=O)cc1	43	0	5	102*	-29
CCOC(=O)c1sc(NC(=O)Nc2ccc(Cl)cc2)cc1C	81*	-135	-1	70	-50
C/C(=N\NC(N)=S)c1ccc2c(c1)OCCO2	-5	-17	-6	-20	-2
COC(=O)c1c(NC(=O)c2ccco2)sc2c1CCC2	4	-20	2	76*	6
C/C(N)=C(/C#N)C(=O)CSc1nc2scc(-c3ccccc3)c2c(=O)n1C	62*	11	0	4	-29
COc1ccc2nc(NC(=O)c3ccc(NS(=O)(=O)c4cccs4)cc3)sc2c1	63*	-67	4	47	-33
CCN(C(=O)COC(=O)c1cc(OC)ccc1Br)C1CCS(=O)(=O)C1 (stereo not given)	.	.	.	6	.
O=C(C#Cc1ccccc1)Nc1ccc(F)cc1	-2	-195	-4	-3	-88
SMILES	SKKanGAS inh	aSyn UTR inh	IEC-6 cytotox	CSC inhib	KLF5 inhibitor
Cn1c(CC(=O)Nc2ccccc2F)nnc1SCC(=O)N1CCOCC1	-1	-43	-10	-20	-15
Nc1ccc(Br)cc1-c1nc2ccccc2[nH]c1=O	-85	-102	39*	.	-32
CC(C)(C)[C@H]1CCC(=O)N([C@H](CSc2ccccc2)Cc2ccccc2)CC1	63*	-3	-5	139*	-13
C[C@H](CO)N1C[C@H](C)[C@@H](CN(C)Cc2ccc3c(c2)OCO3)Oc2ccc(NC(=O)Cn3cnnn3)cc2C1=O	.	.	.	-11	.
Cc1c(Br)c(O)c(Br)c(O)c1/C=N/n1c(-c2ccccc2)n[nH]c1=S	26	62*	0	37	10
C=C[C@@]1(C)CC(=O)[C@]2(O)[C@@]3(C)[C@@H](O)CCC(C)(C)[C@@H]3[C@H](OC(C)=O)[C@H](O)[C@@]2(C)O1	0	66*	.	5	.
Cc1ccc(C(=O)NC(=S)NCC2CCCO2)cc1[N+](=O)[O-] (stereo not given)	20	-45	3	1	-10
CC(=O)NC(c1ccco1)c1cc(Cl)c2ccc(Cl)nc2c1O (stereo not given)	.	.	.	28	.
Cc1ccc(NC(=O)CSc2ncc3ccccn23)cc1C	-3	-55	1	-15	-59
C/C(=N\Nc1nc2ccccc2[nH]1)c1ccc2c(c1)OCO2	58*	-124	9	.	-41
CCOC(=O)C1CCCN(S(=O)(=O)c2cnc(Cl)c(Br)c2)C1 (stereo not given)	4	-1	3	14	-36
O=C(Cc1c(F)cccc1Cl)Nc1ccc(S(=O)(=O)NCC2CCCO2)cc1 (stereo not given)	-21	14	8	0	-20
CC(C)CN(C(=O)COc1ccc(-c2nnco2)cc1)C1CCS(=O)(=O)C1 (stereo not given)	61*	-13	-8	-5	-21
O=C(c1ccncc1)c1ccc(NS(=O)(=O)c2ccc(Br)s2)cc1	13	10	5	5	4
O=C(c1cnc2ccc3ccccc3c2c1)c1cc(F)ccc1O	1	11	3	84*	-6
Cc1cc(C)cc(C(=O)OCC(=O)NCc2cccs2)c1	1	-2	3	-3	27
CC(C)(C)[C@@H]1CCC(=O)N(CC[C@H](Sc2ccccc2)c2ccccc2)CC1	79*	18	-5	104*	-29
CN1CCN(/N=C/c2ccc(N(C)c3ccccc3)cc2)CC1	-1	-21	1	46	-7
O=C(c1ccc2c3n(nc2c1)-c1ccccc1CO3)N1CCOCC1	37	-114	.	98*	.
CCCNC(=O)c1ccc2c(=O)c(O)c(-c3ccsc3)[nH]c2c1	0	87*	.	6	.
CCCc1cc(=O)[nH]c(Nc2ccc(N3CCCCC3)cc2)n1	0	28	3	0	-56
COc1ccc(-n2c(Cc3cccn3C)nnc2SCC(=O)Nc2cccc(NC(C)=O)c2)cc1	-1	18	-2	-11	-20
COc1cccc(C2CC(c3cccs3)=NN2C(=O)CSc2nc3c(cnn3-c3ccc(F)cc3)c(=O)[nH]2)c1OC (stereo not given)	57*	7	-5	118*	-3
Cc1cccc(CNc2ccc(C(CC(N)=O)NC(=O)c3cccc(Br)c3)cc2[N+](=O)[O-])c1 (stereo not given)	7	15	.	8	.
O=C(Nc1cccc(-c2csc(Nc3cccc(C(F)(F)F)c3)n2)c1)c1cc([N+](=O)[O-])cc(C(F)(F)F)c1	77*	-37	.	62	.
O=C(CN(Cc1ccccc1)C(=O)c1csnn1)NCc1ccccc1	4	19	0	-3	1
Cc1ccc(COc2ccc(Br)cc2/C=N/O)cc1	17	-156	4	78*	-122
